hiPSC survival: enhancers of single-cell hiPSC survival, primary screen, ATPlite luminescence; 360,000 tested, 0.044% active; 100% = ROCK inhibitor wells, 0% = DMSO; survival enhancement, % at 20 µM; AID 602274, 2012; in the data active = survival enhancement above about 18%;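 also: cells exposed to compounds for 16 hours before the ATP read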
TWEAK Fn14 block: inhibitors of TWEAK-Fn14 signaling, primary screen, luciferase reporter cells, uHTS; TWEAK-stimulated Fn14 reporter cells, luciferase luminescence, 8 h; inhibition, % at 10 µM; 360,000 tested, 2% active; AID 1159606, 2016; in the data active = inhibition above about 50%
KKLEB cytotox: cytotoxicity in KKLEB CF airway cells, primary screen, cytotoxicity control for CF NF-kB inhibitor project, cell-based, uHTS, fluorescence assay plates | AID 602141, 2011 | 360,000 tested, 0.36% active | activity change (cytotoxicity), % at 5 µM | KKLEB CF airway cells viability, ATPlite luminescence, overnight; active compounds read low; cells stimulated with P. aeruginosa culture filtrate;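 active = corrected activity change at or below -50% at 5 µM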
HIF-2a inh: HIF-2a reporter inhibitors, primary screen, luminescence, 786-0 RCC cells | inhibition, % at 18.8 µM | 360,000 tested, 0.72% active | 786-0 RCC cells HIF-2a reporter, luciferase luminescence, overnight;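 active = inhibition of the luminescence signal of 40% or more relative to plate controls, in a single-dose primary screen at 18.75 µM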
CF NFkB block: inhibitors of PAF-induced NF-kB signaling, primary screen, cell-based, GFP fluorescence, uHTS. KKLEB NF-kB-GFP reporter, GFP fluorescence overnight. inhibition, % at 5 µM. 360,000 tested, 0.86% active;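 active = at least 50% inhibition at 5 µM, scaled per plate between neutral and stimulator controls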;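 also: PAF is a Pseudomonas aeruginosa culture filtrate used as stimulus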
LGR2 antag: inhibitors of bursicon-induced LGR2 CRE-luciferase signal, primary screen, cell-based, HEK293, CRE-luciferase reporter, bursicon stimulation; Drosophila bursicon receptor LGR2 (rickets); bursicon-stimulated, 4 h; inhibition, % at 9.99 µM; 380,000 tested, 0.35% active;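 active = drop in luminescence signal, shown as inhibition above about 50% in the replicate tests, limit read from the data, passing the limit was not always enough; inconclusive = probably only some replicates passing the limit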;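 also: agonist challenge used bursicon conditioned medium at about half maximal strength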
Of the large screens only hits and unclear results are named; the others gave an inactive call; ! = not active in a repeat. The list is not random: actives were taken first. Their share in the collection is about 2.3%.

O=C(/C=C/c1ccc(Cl)cc1)c1ccc([N+](=O)[O-])o1	TWEAK Fn14 block 88, HIF-2a inh 49, CF NFkB block 96
Cc1sc2ncnc(N3CCC(C(=O)NNC(=O)COc4cccc(C(F)(F)F)c4)CC3)c2c1C	TWEAK Fn14 block 56
O=C1/C(=C/c2cccc([N+](=O)[O-])c2)CCc2ccccc21	TWEAK Fn14 block 93
Cc1noc(C)c1S(=O)(=O)N(C)C[C@H]1OCCCC[C@@H](C)Oc2ccc(NC(=O)Nc3cccc4ccccc34)cc2C(=O)N([C@@H](C)CO)C[C@@H]1C	none (no result: hiPSC survival, TWEAK Fn14 block, KKLEB cytotox, HIF-2a inh, CF NFkB block)
C[C@H](CO)N1C[C@H](C)[C@@H](CN(C)CC2CCCCC2)Oc2c(NC(=O)c3cnccn3)cccc2C1=O	none (no result: hiPSC survival, TWEAK Fn14 block, KKLEB cytotox, HIF-2a inh, CF NFkB block)
CC(=O)Nc1cccc(-c2csc(Nc3cc(C)ccn3)n2)c1	none (no result: LGR2 antag)
COc1ccc(/C=N\NC(=O)/C(=C\Nc2nccc(C)n2)NC(=O)c2ccccc2)cc1	TWEAK Fn14 block 71
CCCC#Cc1ccc2c(c1)O[C@H](CN(C)C(=O)Nc1ccc(OC)cc1)[C@@H](C)CN([C@@H](C)CO)S2(=O)=O	none (no result: hiPSC survival, TWEAK Fn14 block, KKLEB cytotox, HIF-2a inh, CF NFkB block)
Clc1cccc(Cc2c(-c3ccco3)nc3c4ccccc4ccn23)c1	TWEAK Fn14 block 69 (no result: KKLEB cytotox, CF NFkB block)
CCn1c2ccccc2c2cc([N+](=O)[O-])ccc21	none
COc1ccc(-n2c(-c3ccccc3)c[n+]3c2CCC3)cc1	TWEAK Fn14 block 86
COc1cccc(-c2nn(C)c3sc(C(=O)N4CCN(c5ccccn5)CC4)cc23)c1	TWEAK Fn14 block 69 (no result: LGR2 antag)
C[C@H](CO)N1C[C@H](C)[C@@H](CN(C)S(=O)(=O)c2ccccc2)OCc2ccccc2-c2ccccc2C1=O	none (no result: hiPSC survival, TWEAK Fn14 block, KKLEB cytotox, HIF-2a inh, CF NFkB block)
CCOc1cccc(/C=C(/C#N)c2nc3ccccc3[nH]2)c1OCC(=O)O	TWEAK Fn14 block 61
CCN1CCN(S(=O)(=O)c2ccc(Cl)c(C(=O)N(C)Cc3ccc(Cl)cc3Cl)c2)CC1	none
O=C(c1cccnc1)N1CC2(C1)[C@@H](c1ccccc1)[C@@H](CO)N2Cc1ccncc1	none (no result: hiPSC survival, TWEAK Fn14 block, KKLEB cytotox, HIF-2a inh, CF NFkB block)
CC(C)(C)c1ccc(/C=C/C(=O)NC2=NCCS2)cc1	TWEAK Fn14 block 50 (no result: LGR2 antag)
Cc1ccc(S(=O)(=O)C=CS(=O)(=O)c2ccc(C)cc2)cc1	HIF-2a inh 52, CF NFkB block 96
COc1ccc(-c2nc(-c3cccs3)no2)cc1	TWEAK Fn14 block 86, LGR2 antag 81
C[C@@H]1CCCCO[C@@H](CN(C)C(=O)NC2CCCCC2)[C@H](C)CN([C@H](C)CO)C(=O)c2cc(NC(=O)c3ccncc3)ccc2O1	none (no result: hiPSC survival, TWEAK Fn14 block, KKLEB cytotox, HIF-2a inh, CF NFkB block)
O=C(c1cc(-c2ccc3c(c2)OCO3)on1)N1CCOCC1	TWEAK Fn14 block 77 (no result: LGR2 antag)
CC(=O)N(C)C[C@@H]1Oc2ncc(C#C[C@@H](C)O)cc2C(=O)N([C@@H](C)CO)C[C@@H]1C	none (no result: hiPSC survival, TWEAK Fn14 block, KKLEB cytotox, HIF-2a inh, CF NFkB block)
CCOC(=O)N1CCN(Cc2nc(N)nc(Nc3ccc(Oc4ccccc4)cc3)n2)CC1	TWEAK Fn14 block 51.7 (no result: LGR2 antag)
Cc1cc(NC(=O)C2CC(=O)N(c3ccccc3C)C2)no1 (configuration not stated)	TWEAK Fn14 block 83
C[C@H]1CN([C@@H](C)CO)C(=O)c2cccc(NS(=O)(=O)c3ccccc3)c2O[C@@H]1CN(C)CC1CCCCC1	none (no result: hiPSC survival, TWEAK Fn14 block, KKLEB cytotox, HIF-2a inh, CF NFkB block)
Cc1ccc([C@H]2C(C(=O)O)=CC[C@@H](c3cccc(Cl)c3)N2S(=O)(=O)c2ccc(C)cc2)cc1	none
CCCC#Cc1ccc([C@H]2[C@@H](CO)N3CCCCN(C(=O)NC4CCCC4)C[C@H]23)cc1	none (no result: hiPSC survival, TWEAK Fn14 block, KKLEB cytotox, HIF-2a inh, CF NFkB block)
Cc1ccc(S(=O)(=O)N(CCCN2CCCC2=O)Cc2cc3c(C)ccc(C)c3[nH]c2=O)cc1	none (no result: LGR2 antag)
C[C@@H]1CN([C@H](C)CO)C(=O)c2cc(NC(=O)CCCN(C)C)ccc2O[C@@H](C)CCCCO[C@H]1CN(C)Cc1ccncc1	none (no result: hiPSC survival, TWEAK Fn14 block, KKLEB cytotox, HIF-2a inh, CF NFkB block)
O=C1N(c2ccccc2C(F)(F)F)O[C@@]1(c1ccccc1)C1CCCC1	none
COc1cc(-c2nc(-c3ccc4c(c3)-c3ccccc3S4(=O)=O)c(-c3ccccc3)[nH]2)cc(OC)c1O	TWEAK Fn14 block 59 (no result: LGR2 antag)
CCc1ccc(/C=C2\SC(=S)N(CCCC(=O)Nc3cc(C)on3)C2=O)cc1	TWEAK Fn14 block 70, HIF-2a inh 77
Cc1ccc2c(c1)/C(=N/O)CCS2	TWEAK Fn14 block 65 (no result: LGR2 antag)
COc1ccc2nc3oc(C(=O)NC4CCN(Cc5ccccc5)CC4)cc3cc2c1	TWEAK Fn14 block 53 (no result: LGR2 antag)
O=C(C1CCN(c2ncnc3c2nc2n3CCCCC2)CC1)N1CCN(c2ccccc2F)CC1	none
Cc1cc(C(F)(F)F)c(C#N)c(SCC(=O)Nc2nc3ccccc3s2)n1	TWEAK Fn14 block 89
CC1=C([N+](=O)[O-])C(c2cccc(Br)c2)C2=C(N1)c1ccccc1C2=O (configuration not stated)	KKLEB cytotox -56 (no result: LGR2 antag)
CC(=O)Nc1ccc(NC(=O)c2c(C)nc3ccccn23)cc1	none (no result: LGR2 antag)
COC(=O)/C=C/S(=O)(=O)c1ccc(NC(C)=O)cc1	CF NFkB block 91 (no result: LGR2 antag)
O=C(Nc1ccc2c(c1)OCCO2)c1coc2ccccc2c1=O	TWEAK Fn14 block 86.9
N#CC1=C(N)N2C(=C(C#N)C1c1cccc(Br)c1)Nc1ccccc12 (configuration not stated)	TWEAK Fn14 block 94, KKLEB cytotox -50
CCCC#Cc1ccc2c(c1)O[C@H](CN(C)C(C)=O)[C@@H](C)CN([C@@H](C)CO)S2(=O)=O	none (no result: hiPSC survival, TWEAK Fn14 block, KKLEB cytotox, HIF-2a inh, CF NFkB block)
OC(c1ccccc1)(c1ccccc1)C1CCN(CCCOc2ccc(C(F)(F)F)cc2)CC1	LGR2 antag 107 (no result: hiPSC survival, TWEAK Fn14 block, KKLEB cytotox, HIF-2a inh, CF NFkB block)
C[C@@H]1CN([C@@H](C)CO)C(=O)CCCn2cc(nn2)CO[C@@H]1CN(C)C(=O)Cc1ccccc1	none (no result: hiPSC survival, TWEAK Fn14 block, KKLEB cytotox, HIF-2a inh, CF NFkB block)
CN(Cc1ccc(Cl)cc1)C(=O)CCl	KKLEB cytotox -57, CF NFkB block 50
C[C@H](CO)N1C[C@H](C)[C@H](CN(C)Cc2ccc(C(=O)Nc3ccccc3N)cc2)Oc2ccc(NS(=O)(=O)c3ccc(F)cc3)cc2C1=O	none (no result: hiPSC survival, TWEAK Fn14 block, KKLEB cytotox, HIF-2a inh, CF NFkB block)
CC(=O)Nc1ccc(-c2csc(Nc3cc(C)ccn3)n2)cc1	TWEAK Fn14 block 50
O=C(NCc1ccco1)/C(=C/c1ccc(C(F)(F)F)cc1)c1nc2ccccc2[nH]1	none
Cc1cccc2sc(NNC(=O)c3cc(-c4cccs4)nc4ccccc34)nc12	TWEAK Fn14 block 88 (no result: LGR2 antag)
COc1cccc(NC(=O)N[C@@H]2CC[C@H](CC(=O)NCc3ccncn3)O[C@@H]2CO)c1	none (no result: hiPSC survival, TWEAK Fn14 block, KKLEB cytotox, HIF-2a inh, CF NFkB block)
Cc1c(/C=N/NC(=O)CNc2ccccc2)c2ccccn2c1C(=O)c1ccncc1	TWEAK Fn14 block 62

Assay outcomes from PubChem.
